The text below walks through data of paper PMC7819943, “Rice protein-binding microarrays: a tool to detect cis-acting elements near promoter regions in rice”.

Whole data set: some 35,000 sequences, median “fluorescence intensity (a.u.)” near 10,000, cut for the highest 2% near 52,000. The entries come from a sample that favours the highest values as a whole.

The assay concerns the target T1, OsWOX13 (Oryza sativa, UniProt Q5QMM3 1-267).
T1 sequence: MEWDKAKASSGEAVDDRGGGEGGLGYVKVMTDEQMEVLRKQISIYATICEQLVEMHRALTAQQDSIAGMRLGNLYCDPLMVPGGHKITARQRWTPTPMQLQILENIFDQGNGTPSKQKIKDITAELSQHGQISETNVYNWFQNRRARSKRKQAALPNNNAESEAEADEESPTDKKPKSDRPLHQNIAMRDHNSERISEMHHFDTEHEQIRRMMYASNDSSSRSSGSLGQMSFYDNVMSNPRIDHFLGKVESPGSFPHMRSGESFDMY
The assay can be described thus: protein-binding microarray (RPBM); PBS, 2% BSA, 51.3 ng/ul salmon testes DNA, 50 uM zinc acetate, 200 nM TF, 25 C, 1 h; high values mean tight binding. The conditions noted are these: protein: recombinant; tags: N-terminal polyhistidine and DsRed monomer fusion (pET32a); label: CyDye5-dUTP incorporated in the synthesized complementary strand; 3' TTTTT single-stranded linker to array surface; dsDNA, one strand shown. Put shortly:
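Per-feature fluorescence intensity (arbitrary units), read on an Axon 4000B scanner, is the binding signal. Transcription factors carrying an N-terminal polyhistidine tag and DsRed fusion were expressed in E. coli BL21-CodonPlus and purified on Ni–NTA. A custom Agilent array, made double-stranded by primer extension with Cy5-dUTP and blocked with 2% BSA, was incubated with 200 nM protein in PBS, 2% BSA, salmon testes DNA and 50 µM zinc acetate at 25 °C for 1 h and then washed.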
As to “AATGCTAATGACAGATTAATTAGGCTTAATAAATTTGTCTCGGAGTCACCTAGTGCAG”, the binding signal is 29500 fluorescence intensity (a.u.).
Under “AGGAGAAACAATTTGCAATCATCACATTGTTTAAAGAGATCGGAGTCACCTAGTGCAG” stands 5330 fluorescence intensity (a.u.); under “TTGACTTAAATTATAATTTTAAACCATATATTATAATTGGCGGAGTCACCTAGTGCAG”, 31400 fluorescence intensity (a.u.).
The value for “GTGATTGATGCCGCCTGGGTTAGTTCAACTATTGCTGCATCGGAGTCACCTAGTGCAG” was 55400 fluorescence intensity (a.u.); that for “TCCTTGATTTCTCCCCTCTCTCTGTCATTTCTCTCTTCCTCGGAGTCACCTAGTGCAG” was 13500 fluorescence intensity (a.u.); that for “GGGAGAGGTGATGAGTGATTGGAGTAGAGGGGAGATGAGGCGGAGTCACCTAGTGCAG” was 12600 fluorescence intensity (a.u.).
The value for “TTCGGATTGATTGTTGAGACAAATCTCGTAGAACACGGAACGGAGTCACCTAGTGCAG” was 62900 fluorescence intensity (a.u.); that for “TTGATACTCTGATGATTGTAAAGTAAATTGTTTGAAATTTCGGAGTCACCTAGTGCAG” was 9650 fluorescence intensity (a.u.); that for “AGCAATGCAACGATTATTAATTTAATTTGCACATGTATTGCGGAGTCACCTAGTGCAG” was 5900 fluorescence intensity (a.u.).
On to “GATAATTGAGGGATTATTTTATGGATATACTAGATCTGCACGGAGTCACCTAGTGCAG”, for which the binding signal is 52400 fluorescence intensity (a.u.).
Take “CCTCCTCATCATGGCTTAATTAATTAATACTCCTAGCTGCCGGAGTCACCTAGTGCAG”: the binding signal is 29000 fluorescence intensity (a.u.).
The value for “ACTTTAATTAGTCGTGATCAATCAATCAATCTGAATCTGTCGGAGTCACCTAGTGCAG” was 65100 fluorescence intensity (a.u.); that for “AAACTAAATTTAGACAGGAGTTCAGGTGATGAGTCAATGGCGGAGTCACCTAGTGCAG” was 36800 fluorescence intensity (a.u.); that for “AGGAAAATGTGGTGAGTAATTAGGTTATAATTTATTGAGTCGGAGTCACCTAGTGCAG” was 4100 fluorescence intensity (a.u.).
The value for “GATGATTGATTGGGTTGGTTGGAACGTGCGATGGAATGATCGGAGTCACCTAGTGCAG” was 65400 fluorescence intensity (a.u.); that for “ATATATATATATATATATATACATACATATACACACACACCGGAGTCACCTAGTGCAG” was 7300 fluorescence intensity (a.u.).
Under “ATGACACATGCCGTTGATTGGTTGACACAGATCGGATTCGCGGAGTCACCTAGTGCAG” stands 46900 fluorescence intensity (a.u.).
As to “TTAATTGATTTGGAAATCCTCTAGTTATCTGGATTAGTTTCGGAGTCACCTAGTGCAG”, the binding signal was 37300 fluorescence intensity (a.u.).
Under “ATCTAAGCTCATCTCAACCAATCACAACCATCGTTGATTTCGGAGTCACCTAGTGCAG” stands 3410 fluorescence intensity (a.u.).
On to “GATTGATGCAATTTAAATTATACTTAGTATTGGTGTATAACGGAGTCACCTAGTGCAG”, for which the binding signal was 11400 fluorescence intensity (a.u.).
In the case of “TTGGGAAACGGAGGAAGTAATTAATTAGTCTTTGTGGAAACGGAGTCACCTAGTGCAG”, the binding signal is 3790 fluorescence intensity (a.u.).
Turning to “CAAATGATGGAGGTTTCAAATTATACTGTACTTCAGCCATCGGAGTCACCTAGTGCAG”, the binding signal was 7400 fluorescence intensity (a.u.).
“TCGAATTTGATCAGTAGCTTAATTATACTTTAGTACTACCCGGAGTCACCTAGTGCAG”: the binding signal was 10600 fluorescence intensity (a.u.).
The value for “ATTAATTATCAGTGAGCACAAGCCTGGCATGTAAATCATGCGGAGTCACCTAGTGCAG” was 24800 fluorescence intensity (a.u.); that for “GCCAAATTGACAGAGTTACCTCGCTATATAAGGCTGCCCACGGAGTCACCTAGTGCAG” was 57600 fluorescence intensity (a.u.).
The value for “TTAAATTTAAATTTAAATTTAATTTTGAGATTTCTTTTCACGGAGTCACCTAGTGCAG” was 55700 fluorescence intensity (a.u.); that for “TCTCGCTTCTGCCACTGCTGGCTGTGCTGCTTCCCTAGCTCGGAGTCACCTAGTGCAG” was 65100 fluorescence intensity (a.u.); that for “CCTTAATTTTCAGTGTTAGTAATTTTCATTAACTAATTCTCGGAGTCACCTAGTGCAG” was 16200 fluorescence intensity (a.u.).
Take “CAGGACTAATTGGGGTTGCAAACTGGGACTACAAACTACTCGGAGTCACCTAGTGCAG”: the binding signal was 28300 fluorescence intensity (a.u.).
Under “TAGAATTGATGATACTAGCTATAACTTCCGAGTGAGCACACGGAGTCACCTAGTGCAG” stands 16900 fluorescence intensity (a.u.).
The value for “GCAGTCCATTAACACGTGATTAATTAAGTATTAGTTAATTCGGAGTCACCTAGTGCAG” was 21800 fluorescence intensity (a.u.); that for “CTTCAATAATTAATTTATATTGTACTAATATGTTTGTAAACGGAGTCACCTAGTGCAG” was 17900 fluorescence intensity (a.u.); that for “TATGTGATTATCTTCTCCATACCATCATGTTCTAGATACGCGGAGTCACCTAGTGCAG” was 24900 fluorescence intensity (a.u.).
Under “CTCATAACACTTTCCTAATTGCCTCATATGCGGCCTTCCCCGGAGTCACCTAGTGCAG” stands 7620 fluorescence intensity (a.u.).
“TACTCTTAGATTGAACAGGCTTCTGGCTCAAAACTTTTGACGGAGTCACCTAGTGCAG”: the binding signal is 8550 fluorescence intensity (a.u.).
Regarding “GCGATTAAATGTACAGTAAATAGGGATGAACAATATACGACGGAGTCACCTAGTGCAG”, the binding signal is 3570 fluorescence intensity (a.u.).
Under “ACTTGTTGAAAATTGATTGCTTTGTTGTTGTAGTGTTTACCGGAGTCACCTAGTGCAG” stands 23600 fluorescence intensity (a.u.); under “TTTTATTAACTGTAAACGTCACATGTTCTGTCATACGCGTCGGAGTCACCTAGTGCAG”, 5270 fluorescence intensity (a.u.); under “TCAAAATTGGAAGTTTTGTTGAAATTGAAACAATGTGATGCGGAGTCACCTAGTGCAG”, 19500 fluorescence intensity (a.u.).
For the sequence “TGAAAATGATTTGGGATGGCATTTCAGCGGGTTGGGCTCACGGAGTCACCTAGTGCAG”, the binding signal is 22000 fluorescence intensity (a.u.).
The value for “CTAAATTGATTATACATGATTTAGAGTTAGTAGTTAGCTACGGAGTCACCTAGTGCAG” was 59600 fluorescence intensity (a.u.).
Under “CTTTATTGATTGAGAGGAACTATCTACCTCTGTAATGACACGGAGTCACCTAGTGCAG” stands 39200 fluorescence intensity (a.u.).
Under “ATTGATGGGTACATTGAGATGGAGCTGTTTGGACAAGTTGCGGAGTCACCTAGTGCAG” stands 7520 fluorescence intensity (a.u.); under “TTATACAAATTATACCTGTTAATTATTGTGATTGTTTGGTCGGAGTCACCTAGTGCAG”, 36800 fluorescence intensity (a.u.).
For “TCTATAAATTGAACATGTTTCAAACCAGGCTTGCAAGTTGCGGAGTCACCTAGTGCAG”, the binding signal was 15500 fluorescence intensity (a.u.).
Under “GCTGACTGGATAAAATCTGATAAGCGTGAAGATGACCTTTCGGAGTCACCTAGTGCAG” stands 21400 fluorescence intensity (a.u.); under “GTGTGATTTGCTAATTGGGTTTGTTATGAAGCTGGTTATCCGGAGTCACCTAGTGCAG”, 54000 fluorescence intensity (a.u.); under “CCATCACATCCGTTGGCCTAATTGATTTGTGAAGCATCAACGGAGTCACCTAGTGCAG”, 4240 fluorescence intensity (a.u.).
The value for “TTGCACTGATTTTGTAACTTAAGGGATACGTCGTATCCGGCGGAGTCACCTAGTGCAG” was 6500 fluorescence intensity (a.u.).
The value for “TAATAAATTTGACTAGTTATTCAACTTTGACATAAAATCCCGGAGTCACCTAGTGCAG” was 11500 fluorescence intensity (a.u.); that for “ATTAATTATCTAATTAATTAATTAGCCCATCTGCTTACTTCGGAGTCACCTAGTGCAG” was 65000 fluorescence intensity (a.u.).
As for “TTGATTGCCTCAGGTGGTCCGGACACCGTCTCAACATCCACGGAGTCACCTAGTGCAG”, the binding signal is 17700 fluorescence intensity (a.u.).
The value for “GTTTCAATGATTGGTTGTTCACCCAACCCAAGTACCCAGCCGGAGTCACCTAGTGCAG” was 57400 fluorescence intensity (a.u.); that for “GTGTCGCCAGTGATTGCAGTTTCAGTTCGAAATTTCTCTACGGAGTCACCTAGTGCAG” was 9490 fluorescence intensity (a.u.).
On to “GATGAAACATTTGACATGAACTAAATTTTGTTCGGCAGTTCGGAGTCACCTAGTGCAG”, for which the binding signal was 5180 fluorescence intensity (a.u.).
Under “TTGATAGATTGATCGTTAGTGCTTTTGTCCAATTTGTTCACGGAGTCACCTAGTGCAG” stands 64200 fluorescence intensity (a.u.); under “CTACCTTTAATTAGCTTTGCCATAAACGACGTGGGAGTATCGGAGTCACCTAGTGCAG”, 10300 fluorescence intensity (a.u.).
